From PubChem BioAssay (NCI)
This is part of a sample that, as a whole, favours compounds with a hit. Of some 83,000 tested, about 20% had one in any assay.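 Activity criterion: percent growth below 10, measured after cells in 96-well plates were exposed to a single compound concentration for 48 hours.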 Calls of active or inactive are those of the source.

Legend:
Test in all cases: NCI-60 one-dose screen, 48 h (100 = growth as untreated, 0 = no growth, -100 = all killed)
Settings in all cases: 10 µM unless noted
HCT-15 colon = system: HCT-15 colon
HT29 colon = system: HT29 colon
SNB-75 CNS = system: SNB-75 CNS
SNB-19 CNS = system: SNB-19 CNS
U251 CNS = system: U251 CNS
PC-3 prostate = system: PC-3 prostate
SK-MEL-5 melanoma = system: SK-MEL-5 melanoma
UACC-62 melanoma = system: UACC-62 melanoma
LOX IMVI melanoma = system: LOX IMVI melanoma
SK-MEL-28 melanoma = system: SK-MEL-28 melanoma

Measured: growth

O=C1Nc2cc(Cl)ccc2/C1=C\c1ccc(OCc2ccccc2)cc1
inactive: HCT-15 colon 95% | HT29 colon 105% | SNB-75 CNS 73.3% | SNB-19 CNS 103% | U251 CNS 104% | PC-3 prostate 88.2% | SK-MEL-5 melanoma 97.2% | UACC-62 melanoma 95.9% | LOX IMVI melanoma 92.7% | SK-MEL-28 melanoma 103%

C#C[C@]1(O)CC[C@H]2[C@@H]3CC=C4c5sc(Nc6ncccc6C)nc5CC[C@]4(C)[C@H]3CC[C@@]21C
inactive: HT29 colon 25.4%
active: HCT-15 colon -1.06% | SNB-75 CNS -2.92% | SNB-19 CNS 1.7% | U251 CNS 3.14% | PC-3 prostate -18.4% | SK-MEL-5 melanoma 5.96% | UACC-62 melanoma -25.9% | LOX IMVI melanoma -78%

CNC(=O)c1cc(Oc2ccc3c(c2)sc2nc(-c4ccc(N(C)C)cc4)cn23)ccn1
active: HCT-15 colon 8.11% | HT29 colon -16.1% | LOX IMVI melanoma 0.0095%
inactive: SNB-75 CNS 17.8% | SNB-19 CNS 25% | U251 CNS 13.5% | PC-3 prostate 32.4% | SK-MEL-5 melanoma 11.9% | UACC-62 melanoma 41.4% | SK-MEL-28 melanoma 56.8%

Cc1ccc(S(=O)(=O)c2nc(-c3ccc(F)cc3)oc2S(C)(=O)=O)cc1
inactive: HCT-15 colon 13.4% | HT29 colon 55.1% | SNB-75 CNS 87.2% | SNB-19 CNS 91.4% | U251 CNS 96.1% | PC-3 prostate 91.8% | SK-MEL-5 melanoma 98.4% | UACC-62 melanoma 84.4%
active: LOX IMVI melanoma -68.8%

CN1CCN(c2ccc(Nc3nc(NCCNS(=O)(=O)c4ccc5ccccc5c4)c4sccc4n3)cc2)CC1
active: HCT-15 colon 7.96% | HT29 colon 8.55% | LOX IMVI melanoma -77.3%
inactive: SNB-75 CNS 78% | SNB-19 CNS 90.6% | U251 CNS 13.4% | PC-3 prostate 76% | SK-MEL-5 melanoma 86.1% | UACC-62 melanoma 66.5%

C#CCOc1ccc(/C=N/Nc2nc(-c3ccc(OC)cc3)cs2)cc1
inactive: HCT-15 colon 80.1% | HT29 colon 105% | SNB-75 CNS 86.2% | SNB-19 CNS 87.8% | U251 CNS 96.4% | PC-3 prostate 73.1% | SK-MEL-5 melanoma 70.1% | UACC-62 melanoma 67.1% | LOX IMVI melanoma 89.7%

CC(C)(C)OC(=O)NCc1ccc(CNc2c([N+](=O)[O-])cnc3ccccc23)cc1
active: SK-MEL-5 melanoma 2.87%
inactive: HCT-15 colon 74% | HT29 colon 83.8% | SNB-75 CNS 57.1% | SNB-19 CNS 70.8% | U251 CNS 87.4% | PC-3 prostate 68.9% | UACC-62 melanoma 58.4% | LOX IMVI melanoma 35.4%

NS(=O)(=O)c1nnc(/N=C/c2c(O)[nH]c3ccccc23)s1
inactive: HCT-15 colon 102% | HT29 colon 105% | SNB-75 CNS 81.2% | SNB-19 CNS 105% | U251 CNS 99.9% | PC-3 prostate 89.3% | SK-MEL-5 melanoma 98.5% | UACC-62 melanoma 97% | LOX IMVI melanoma 100%

O=C(/C=C/c1cccc(F)c1)c1cccc(OCCCOc2cccc(C(=O)/C=C/c3cccc(F)c3)c2)c1
inactive: SNB-75 CNS 112% | SNB-19 CNS 65.1% | U251 CNS 34.5% | PC-3 prostate 36.9% | SK-MEL-5 melanoma 99.4% | UACC-62 melanoma 81.3%
active: HCT-15 colon 9.37% | HT29 colon 9.59% | LOX IMVI melanoma -37.9%

O=C(CCCCCCN1CC(=O)N2[C@@H](C3CC3)c3[nH]c4ccccc4c3C[C@H]2C1=O)NO
inactive: HCT-15 colon 92.9% | HT29 colon 78.3% | SNB-75 CNS 58.7% | SNB-19 CNS 68.4% | U251 CNS 53.1% | PC-3 prostate 74.7% | SK-MEL-5 melanoma 44.1% | UACC-62 melanoma 31.8% | LOX IMVI melanoma 33.2%

CCCCN1C(=O)/C(=c2\sc3n(c2=O)C2C(NN=3)N(CC)C(=O)N2CC)c2cc(C)ccc21 (configuration not stated)
inactive: HCT-15 colon 86.2% | HT29 colon 102% | SNB-75 CNS 87.9% | SNB-19 CNS 93.3% | U251 CNS 98.3% | PC-3 prostate 95.8% | SK-MEL-5 melanoma 92.8% | UACC-62 melanoma 71.6% | LOX IMVI melanoma 78.8% | SK-MEL-28 melanoma 102%

Cc1ccccc1NC(=O)Nc1nc2ccc([N+](=O)[O-])cc2s1
active: HT29 colon 5.11% | SNB-75 CNS 6.72% | U251 CNS 3.34% | PC-3 prostate 2.79% | SK-MEL-5 melanoma -47.2%
inactive: HCT-15 colon 12.1% | SNB-19 CNS 14.1% | UACC-62 melanoma 11.6% | LOX IMVI melanoma 12.1% | SK-MEL-28 melanoma 16.6%

O=C(O)CC1CCN(c2ccc3nnc(Cl)n3n2)CC1
inactive: HCT-15 colon 98.8% | HT29 colon 101% | SNB-75 CNS 84.7% | SNB-19 CNS 100% | U251 CNS 110% | PC-3 prostate 104% | SK-MEL-5 melanoma 101% | UACC-62 melanoma 95.5% | LOX IMVI melanoma 95.6% | SK-MEL-28 melanoma 102%

COc1ccc(CC(C)=C(c2ccc(OCCN3CCCC3)cc2)c2ccc(OCCN3CCCC3)cc2)cc1
active: HCT-15 colon -85.2% | HT29 colon -77.6% | SNB-75 CNS -76.7% | SNB-19 CNS -81% | U251 CNS -70.1% | PC-3 prostate -73.2% | SK-MEL-5 melanoma -96.1% | UACC-62 melanoma -88.8% | LOX IMVI melanoma -86.6% | SK-MEL-28 melanoma -92.2%

CN1CCN(c2ccc(Nc3nc(NCCCNS(=O)(=O)c4ccccc4)c4sccc4n3)cc2)CC1
active: HT29 colon -26.7% | LOX IMVI melanoma -22.2% | SK-MEL-28 melanoma -24.3%
inactive: HCT-15 colon 27.2% | SNB-75 CNS 89.3% | SNB-19 CNS 56.6% | U251 CNS 13.2% | PC-3 prostate 68.9% | SK-MEL-5 melanoma 24.9% | UACC-62 melanoma 13.2%

COc1ccc2c(c1)c(/C=N/Nc1ccnc3cc(Cl)ccc13)cn2C
active: HCT-15 colon -85.3% | HT29 colon -44.8% | SNB-75 CNS -91.2% | SNB-19 CNS -68.1% | U251 CNS -80.1% | PC-3 prostate -83.8% | SK-MEL-5 melanoma -95% | UACC-62 melanoma -57.7% | LOX IMVI melanoma -78.7% | SK-MEL-28 melanoma -85.2%

Brc1ccc2[nH]cc(-c3nn4cc(-c5nccs5)nc4s3)c2c1
active: SNB-75 CNS -1.58% | PC-3 prostate 9.64% | LOX IMVI melanoma 8.86%
inactive: HCT-15 colon 10.2% | HT29 colon 40.9% | SNB-19 CNS 61.1% | U251 CNS 61.3% | SK-MEL-5 melanoma 73.1% | UACC-62 melanoma 79.3% | SK-MEL-28 melanoma 49.6%

C=C1CCc2nc(SCC(=O)O)ccc2N1
inactive: HCT-15 colon 99.1% | HT29 colon 109% | SNB-75 CNS 85.1% | SNB-19 CNS 92.7% | U251 CNS 112% | PC-3 prostate 104% | SK-MEL-5 melanoma 101% | UACC-62 melanoma 93.2% | LOX IMVI melanoma 96.9% | SK-MEL-28 melanoma 106%

N#C/C(=C\c1ccc(-c2ccc(Cl)cc2)o1)C(=O)Nc1ncc(Cc2ccc(Br)cc2)s1
active: HT29 colon 7.27% | SNB-75 CNS -18.1% | SNB-19 CNS 3.38% | U251 CNS -81.9% | PC-3 prostate 9.73% | UACC-62 melanoma 1% | LOX IMVI melanoma -69.7%
inactive: HCT-15 colon 15.3% | SK-MEL-5 melanoma 51.9% | SK-MEL-28 melanoma 11%

C=C(C)[C@@H]1CC[C@]2(COCCCNCCCN)CC[C@]3(C)[C@H](CC[C@@H]4[C@@]5(C)CC[C@H](O)C(C)(C)[C@@H]5CC[C@]43C)[C@@H]12
active: HCT-15 colon -78% | HT29 colon -62.6% | SNB-75 CNS -86.6% | SNB-19 CNS -91% | U251 CNS -73.4% | PC-3 prostate -74.4% | SK-MEL-5 melanoma -63.5% | UACC-62 melanoma -89.6% | LOX IMVI melanoma -80.7% | SK-MEL-28 melanoma -92.8%

CCOC(=O)c1ccc(NC2=CC(=O)C(C)=C(C)C2=O)cc1
inactive: HCT-15 colon 88.5% | HT29 colon 110% | SNB-75 CNS 78.7% | SNB-19 CNS 71.9% | U251 CNS 81.6% | PC-3 prostate 49% | SK-MEL-5 melanoma 91.6% | UACC-62 melanoma 74.1% | LOX IMVI melanoma 46% | SK-MEL-28 melanoma 109%

O=C1/C(=C/c2cc(F)cc(F)c2)Cc2cc3c(cc21)OCO3
active: SNB-75 CNS 6.56%
inactive: HCT-15 colon 27.2% | HT29 colon 22.1% | SNB-19 CNS 49.7% | U251 CNS 43.4% | PC-3 prostate 25.3% | SK-MEL-5 melanoma 23.6% | UACC-62 melanoma 24.3% | LOX IMVI melanoma 38.5% | SK-MEL-28 melanoma 57.8%

CC1=C(C)C(=O)C(Nc2cccc(C(F)(F)F)c2)=C(Br)C1=O
active: LOX IMVI melanoma 6.64%
inactive: HCT-15 colon 82.7% | HT29 colon 106% | SNB-75 CNS 62.2% | SNB-19 CNS 91.1% | U251 CNS 87.4% | PC-3 prostate 71% | SK-MEL-5 melanoma 81.3% | UACC-62 melanoma 80.8% | SK-MEL-28 melanoma 105%

Cc1ccc(C)c(NC2=C(Cl)C(=O)c3nc(C)ccc3C2=O)c1
inactive: HT29 colon 86.4% | SNB-75 CNS 63.2% | SNB-19 CNS 17.1%
active: HCT-15 colon -60.9% | U251 CNS 1.85% | PC-3 prostate 9.58% | SK-MEL-5 melanoma -96.8% | UACC-62 melanoma -35.2% | LOX IMVI melanoma -69.5% | SK-MEL-28 melanoma -11.6%

O=C(CSc1nnc(-c2ccc(Cl)cc2)n1-c1ccccc1)Nc1cccc(F)c1
active: SNB-75 CNS -14.1% | LOX IMVI melanoma 0.1%
inactive: HCT-15 colon 67.8% | HT29 colon 48.1% | SNB-19 CNS 48.3% | U251 CNS 14.1% | PC-3 prostate 62.1% | SK-MEL-5 melanoma 87.9% | UACC-62 melanoma 93.5% | SK-MEL-28 melanoma 78%

COc1ccc(C(C)=C(c2ccc(OCCN3CCCCCC3)cc2)c2ccc(OCCN3CCCCCC3)cc2)cc1
active: HCT-15 colon -82.1% | HT29 colon -49.9% | SNB-75 CNS -12% | SNB-19 CNS -51.7% | U251 CNS -77.9% | PC-3 prostate -54.6% | SK-MEL-5 melanoma -92% | UACC-62 melanoma -65.2% | LOX IMVI melanoma -84% | SK-MEL-28 melanoma -89.3%

O=S(=O)(Oc1ccc(-c2cn3ccoc3n2)cc1)c1cccc(C(F)(F)F)c1
inactive: HCT-15 colon 95.6% | HT29 colon 103% | SNB-75 CNS 96.3% | SNB-19 CNS 95.2% | U251 CNS 101% | PC-3 prostate 95.2% | SK-MEL-5 melanoma 96.1% | UACC-62 melanoma 86.5% | LOX IMVI melanoma 94.7% | SK-MEL-28 melanoma 106%
